Assay in all cases: DAPPL (digital affinity profiling via proximity ligation, sequencing); 10 mM Tris-HCl pH 7.5, 50 mM NaCl, 1 mM DTT, 4% glycerol, room temperature, 30 min; GST-TFs on glutathione beads, 16-mer random dsDNA library, 0.1% formaldehyde crosslink after washing; high values mean tight binding
Holding throughout (conditions): protein: recombinant; tags: N-terminal GST; dsDNA, one strand shown

Assay [1] deals with T1, ELK1 (Homo sapiens, UniProt P19419 1-428).
T1 sequence: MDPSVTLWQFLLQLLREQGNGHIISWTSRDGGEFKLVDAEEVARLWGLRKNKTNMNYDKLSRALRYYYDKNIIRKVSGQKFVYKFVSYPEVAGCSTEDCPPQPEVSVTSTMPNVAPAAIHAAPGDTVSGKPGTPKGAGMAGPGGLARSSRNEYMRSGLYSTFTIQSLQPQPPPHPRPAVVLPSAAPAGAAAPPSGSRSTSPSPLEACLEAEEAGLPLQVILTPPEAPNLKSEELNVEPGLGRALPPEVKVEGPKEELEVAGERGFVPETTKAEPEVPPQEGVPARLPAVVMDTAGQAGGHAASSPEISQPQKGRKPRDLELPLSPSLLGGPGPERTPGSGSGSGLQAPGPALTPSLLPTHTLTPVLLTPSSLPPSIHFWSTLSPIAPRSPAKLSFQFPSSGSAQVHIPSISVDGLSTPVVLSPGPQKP
A digest of the protocol: (§1)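 Sequencing on an Illumina NextSeq500 followed washing, crosslinking with 0.1% formaldehyde, proximity ligation (BsaI/T4 ligase, 1 h, 37 °C) and PCR amplification of pools that had been incubated for 30 min at room temperature with 200 nmole of a random double-stranded 16-mer DNA library in Tris/NaCl/DTT/glycerol buffer. Each pool held DNA-barcoded human transcription factors, expressed in yeast as GST fusions and captured on glutathione beads, plus a tag-only sample. Binding signal is a hexamer's read frequency for a factor divided by its frequency in the tag-only sample.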

Assay [2] addresses ELF1 (Homo sapiens, UniProt P32519 1-619). An outline of the steps:
as §1

Assay [3] deals with T2, EHF (Homo sapiens, UniProt Q9NZC4 1-300).
T2 sequence: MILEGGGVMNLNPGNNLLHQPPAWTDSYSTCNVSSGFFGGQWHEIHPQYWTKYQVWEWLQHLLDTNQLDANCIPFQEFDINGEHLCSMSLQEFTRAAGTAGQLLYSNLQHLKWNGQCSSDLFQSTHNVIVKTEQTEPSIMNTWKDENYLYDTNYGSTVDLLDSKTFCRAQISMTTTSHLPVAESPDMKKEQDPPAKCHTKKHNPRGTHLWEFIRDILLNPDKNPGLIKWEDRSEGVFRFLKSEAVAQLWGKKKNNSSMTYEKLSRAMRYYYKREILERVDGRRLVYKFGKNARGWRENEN
An outline of the steps: as §1

The target of assay [4] is SPIB (Homo sapiens, UniProt Q01892 1-262). A digest of the protocol: as §1
SPIB, sequence (Q01892 whole entry): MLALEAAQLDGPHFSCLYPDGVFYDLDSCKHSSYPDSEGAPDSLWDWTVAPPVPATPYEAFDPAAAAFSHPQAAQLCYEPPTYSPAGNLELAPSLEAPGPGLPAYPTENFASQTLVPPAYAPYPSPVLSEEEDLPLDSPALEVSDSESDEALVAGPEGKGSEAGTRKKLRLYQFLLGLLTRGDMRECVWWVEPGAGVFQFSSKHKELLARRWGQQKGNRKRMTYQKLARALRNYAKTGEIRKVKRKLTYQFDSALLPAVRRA
For assay [5], the target named is T3, ELK3 (Homo sapiens, UniProt P41970 1-407).
T3 sequence: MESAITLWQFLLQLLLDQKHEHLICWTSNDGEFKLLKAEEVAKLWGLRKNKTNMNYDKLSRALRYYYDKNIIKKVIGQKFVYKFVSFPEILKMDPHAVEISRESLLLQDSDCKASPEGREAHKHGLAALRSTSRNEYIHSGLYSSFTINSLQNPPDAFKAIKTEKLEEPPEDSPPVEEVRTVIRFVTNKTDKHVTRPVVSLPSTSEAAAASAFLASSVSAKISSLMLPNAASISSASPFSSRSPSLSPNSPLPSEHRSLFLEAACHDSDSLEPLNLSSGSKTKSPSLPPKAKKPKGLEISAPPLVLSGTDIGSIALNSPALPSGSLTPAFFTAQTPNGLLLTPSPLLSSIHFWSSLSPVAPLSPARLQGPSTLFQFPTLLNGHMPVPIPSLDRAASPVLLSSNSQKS
An outline of the steps:
as §1

Assay [6] has as its target ETV5 (Homo sapiens, UniProt P41161 1-510). A digest of the protocol:
as §1

Assay [7] addresses T4, SPIC (Homo sapiens, UniProt Q8N5J4 1-248).
T4 sequence: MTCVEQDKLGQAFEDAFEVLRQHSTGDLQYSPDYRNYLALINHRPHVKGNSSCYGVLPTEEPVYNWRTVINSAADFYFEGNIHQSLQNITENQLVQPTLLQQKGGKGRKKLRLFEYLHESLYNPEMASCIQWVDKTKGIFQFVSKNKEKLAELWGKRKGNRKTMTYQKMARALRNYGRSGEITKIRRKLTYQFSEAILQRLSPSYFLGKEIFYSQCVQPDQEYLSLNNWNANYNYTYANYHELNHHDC
An outline of the steps: as §1

Assay [8] has as its target ELF4 (Homo sapiens, UniProt Q99607 1-663). An outline of the steps:
as §1

The target in assay [9] is T5, ELK4 (Homo sapiens, UniProt P28324-2 1-405).
T5 sequence: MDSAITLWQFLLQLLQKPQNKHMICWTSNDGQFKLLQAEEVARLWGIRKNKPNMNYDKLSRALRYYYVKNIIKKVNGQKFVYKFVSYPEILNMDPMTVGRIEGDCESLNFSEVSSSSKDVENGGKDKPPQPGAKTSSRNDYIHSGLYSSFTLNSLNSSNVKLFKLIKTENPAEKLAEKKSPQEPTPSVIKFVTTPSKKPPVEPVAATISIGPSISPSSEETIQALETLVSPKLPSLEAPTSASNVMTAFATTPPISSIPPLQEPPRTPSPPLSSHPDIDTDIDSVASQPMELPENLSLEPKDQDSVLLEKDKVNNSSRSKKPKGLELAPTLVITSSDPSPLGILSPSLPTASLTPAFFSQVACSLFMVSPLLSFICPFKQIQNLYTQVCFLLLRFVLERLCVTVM
An outline of the steps:
as §1

Assay [10] deals with T6, ELF3 (Homo sapiens, UniProt P78545 1-371).
T6 sequence: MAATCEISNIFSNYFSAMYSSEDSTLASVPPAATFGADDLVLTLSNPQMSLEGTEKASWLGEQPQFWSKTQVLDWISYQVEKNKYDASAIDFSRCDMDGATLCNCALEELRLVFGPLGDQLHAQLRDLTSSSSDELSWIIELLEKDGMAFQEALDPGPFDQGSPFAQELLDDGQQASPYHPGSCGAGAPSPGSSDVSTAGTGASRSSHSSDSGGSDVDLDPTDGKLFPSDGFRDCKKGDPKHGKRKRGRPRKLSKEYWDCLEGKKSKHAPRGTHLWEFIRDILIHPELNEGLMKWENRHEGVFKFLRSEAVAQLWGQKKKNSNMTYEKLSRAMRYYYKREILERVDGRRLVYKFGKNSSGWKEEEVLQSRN
An outline of the steps:
as §1

In assay [11] the target is ETV1 (Homo sapiens, UniProt P50549 1-477). A digest of the protocol: as §1
ETV1, sequence (P50549 whole entry): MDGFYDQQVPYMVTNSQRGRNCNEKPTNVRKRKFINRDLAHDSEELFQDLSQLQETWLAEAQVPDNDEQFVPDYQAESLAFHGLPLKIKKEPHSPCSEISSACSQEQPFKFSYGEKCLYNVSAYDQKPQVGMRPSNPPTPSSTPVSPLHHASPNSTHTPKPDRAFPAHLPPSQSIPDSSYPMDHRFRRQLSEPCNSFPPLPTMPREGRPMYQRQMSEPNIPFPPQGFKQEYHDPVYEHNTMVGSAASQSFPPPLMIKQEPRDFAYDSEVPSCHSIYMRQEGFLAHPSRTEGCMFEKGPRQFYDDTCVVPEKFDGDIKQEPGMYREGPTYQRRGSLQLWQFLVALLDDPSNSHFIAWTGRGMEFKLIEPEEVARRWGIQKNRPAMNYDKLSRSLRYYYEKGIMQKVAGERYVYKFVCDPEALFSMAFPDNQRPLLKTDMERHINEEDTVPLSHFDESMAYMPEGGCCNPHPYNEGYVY
The target in assay [12] is T7, ERF (Homo sapiens, UniProt P50548 1-548).
T7 sequence: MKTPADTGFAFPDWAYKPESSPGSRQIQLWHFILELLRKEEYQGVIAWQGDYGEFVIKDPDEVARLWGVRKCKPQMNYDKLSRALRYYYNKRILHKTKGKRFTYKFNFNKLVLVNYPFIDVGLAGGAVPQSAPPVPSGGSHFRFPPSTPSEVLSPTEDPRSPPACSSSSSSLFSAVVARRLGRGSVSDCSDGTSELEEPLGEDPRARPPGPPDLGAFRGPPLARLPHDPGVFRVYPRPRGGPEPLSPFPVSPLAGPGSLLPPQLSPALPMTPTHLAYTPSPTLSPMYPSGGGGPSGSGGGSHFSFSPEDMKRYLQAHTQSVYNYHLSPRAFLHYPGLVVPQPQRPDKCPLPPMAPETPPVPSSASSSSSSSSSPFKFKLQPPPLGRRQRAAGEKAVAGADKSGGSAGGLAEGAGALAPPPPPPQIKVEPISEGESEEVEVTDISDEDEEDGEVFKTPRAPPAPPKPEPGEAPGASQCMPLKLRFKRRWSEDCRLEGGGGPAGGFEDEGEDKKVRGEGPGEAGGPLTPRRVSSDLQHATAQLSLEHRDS
A digest of the protocol: as §1

Assay [13] addresses T8, ETV3L (Homo sapiens, UniProt Q6ZN32 1-361).
T8 sequence: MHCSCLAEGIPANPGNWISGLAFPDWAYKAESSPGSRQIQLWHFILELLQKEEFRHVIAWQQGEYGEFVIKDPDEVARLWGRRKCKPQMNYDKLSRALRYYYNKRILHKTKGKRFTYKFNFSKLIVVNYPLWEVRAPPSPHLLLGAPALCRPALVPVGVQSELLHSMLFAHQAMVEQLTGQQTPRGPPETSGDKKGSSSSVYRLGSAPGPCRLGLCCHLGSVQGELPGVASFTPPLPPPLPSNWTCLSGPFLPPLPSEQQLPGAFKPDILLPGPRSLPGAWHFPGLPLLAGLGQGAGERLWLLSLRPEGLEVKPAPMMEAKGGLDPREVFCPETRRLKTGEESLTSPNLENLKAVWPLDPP
A digest of the protocol:
as §1

Assay [14] addresses T9, ETS2 (Homo sapiens, UniProt P15036 1-469).
T9 sequence: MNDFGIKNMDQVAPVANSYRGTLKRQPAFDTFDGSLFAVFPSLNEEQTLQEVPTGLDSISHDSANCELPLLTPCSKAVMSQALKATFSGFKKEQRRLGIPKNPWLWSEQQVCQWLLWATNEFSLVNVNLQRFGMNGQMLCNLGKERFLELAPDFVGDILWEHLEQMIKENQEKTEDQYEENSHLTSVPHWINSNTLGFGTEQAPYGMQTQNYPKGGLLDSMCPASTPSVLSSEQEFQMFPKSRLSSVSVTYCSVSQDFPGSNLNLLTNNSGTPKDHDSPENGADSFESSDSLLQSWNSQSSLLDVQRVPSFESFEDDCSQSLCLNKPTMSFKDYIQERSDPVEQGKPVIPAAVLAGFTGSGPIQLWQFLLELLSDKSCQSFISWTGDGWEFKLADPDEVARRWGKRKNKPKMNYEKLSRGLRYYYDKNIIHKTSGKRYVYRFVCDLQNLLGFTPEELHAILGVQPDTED
A digest of the protocol:
as §1

The target in assay [15] is T10, SPDEF (Homo sapiens, UniProt O95238 1-335).
T10 sequence: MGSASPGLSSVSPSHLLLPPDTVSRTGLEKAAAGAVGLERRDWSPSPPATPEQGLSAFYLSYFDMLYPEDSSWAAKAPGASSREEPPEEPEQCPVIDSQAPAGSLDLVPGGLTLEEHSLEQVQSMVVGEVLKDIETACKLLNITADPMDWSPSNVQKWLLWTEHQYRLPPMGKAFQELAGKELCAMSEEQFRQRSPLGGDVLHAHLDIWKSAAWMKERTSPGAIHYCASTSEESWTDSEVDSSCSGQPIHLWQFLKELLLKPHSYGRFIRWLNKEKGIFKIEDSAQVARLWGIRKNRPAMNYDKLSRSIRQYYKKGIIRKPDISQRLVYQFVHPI
An outline of the steps:
as §1

Assay [16] addresses T11, ETV7 (Homo sapiens, UniProt Q9Y603 1-341).
T11 sequence: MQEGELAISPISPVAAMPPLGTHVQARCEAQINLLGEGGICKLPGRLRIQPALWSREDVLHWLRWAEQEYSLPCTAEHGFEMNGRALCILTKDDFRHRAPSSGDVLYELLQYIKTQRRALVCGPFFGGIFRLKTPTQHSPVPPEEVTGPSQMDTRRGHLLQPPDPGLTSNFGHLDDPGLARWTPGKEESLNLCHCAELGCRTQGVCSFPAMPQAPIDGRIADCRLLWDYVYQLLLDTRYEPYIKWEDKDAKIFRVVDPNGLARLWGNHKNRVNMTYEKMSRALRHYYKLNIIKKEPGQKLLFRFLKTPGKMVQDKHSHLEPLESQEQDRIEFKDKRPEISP
An outline of the steps:
as §1

Assay [17] addresses ETV6 (Homo sapiens, UniProt P41212 1-452). An outline of the steps:
as §1

Experimental findings from PMC7862700, “An all-to-all approach to the identification of sequence-specific readers for epigenetic DNA modifications on cytosine” are described below.

ELF1, sequence (P32519 whole entry): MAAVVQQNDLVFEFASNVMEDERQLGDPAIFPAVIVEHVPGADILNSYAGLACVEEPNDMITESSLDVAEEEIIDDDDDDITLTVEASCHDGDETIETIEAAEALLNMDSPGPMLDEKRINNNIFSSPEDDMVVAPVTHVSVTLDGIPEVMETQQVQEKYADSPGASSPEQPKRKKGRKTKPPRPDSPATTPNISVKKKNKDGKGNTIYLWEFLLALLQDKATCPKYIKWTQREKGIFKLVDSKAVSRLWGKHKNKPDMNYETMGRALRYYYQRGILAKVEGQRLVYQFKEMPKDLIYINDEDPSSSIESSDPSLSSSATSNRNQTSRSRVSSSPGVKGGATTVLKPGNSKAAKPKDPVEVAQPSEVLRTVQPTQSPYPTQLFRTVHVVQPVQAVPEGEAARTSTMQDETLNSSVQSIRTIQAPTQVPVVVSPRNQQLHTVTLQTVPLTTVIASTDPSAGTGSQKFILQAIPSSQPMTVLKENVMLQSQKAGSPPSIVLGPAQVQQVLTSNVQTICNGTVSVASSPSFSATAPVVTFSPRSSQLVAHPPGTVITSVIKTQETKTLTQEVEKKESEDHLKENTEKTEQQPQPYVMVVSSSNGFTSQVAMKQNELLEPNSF
ETV6, sequence (P41212 whole entry): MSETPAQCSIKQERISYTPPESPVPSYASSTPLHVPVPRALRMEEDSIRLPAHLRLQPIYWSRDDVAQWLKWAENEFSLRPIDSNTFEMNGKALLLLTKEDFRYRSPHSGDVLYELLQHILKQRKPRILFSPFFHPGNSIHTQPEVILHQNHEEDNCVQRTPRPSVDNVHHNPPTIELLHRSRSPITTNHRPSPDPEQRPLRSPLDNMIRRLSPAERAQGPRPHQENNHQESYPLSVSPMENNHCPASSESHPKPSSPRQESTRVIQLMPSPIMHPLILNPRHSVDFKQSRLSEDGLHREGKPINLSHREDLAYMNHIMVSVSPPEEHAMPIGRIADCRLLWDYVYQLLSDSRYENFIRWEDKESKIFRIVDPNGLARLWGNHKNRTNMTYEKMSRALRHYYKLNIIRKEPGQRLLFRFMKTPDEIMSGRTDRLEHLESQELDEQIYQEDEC
ELF4, sequence (Q99607 whole entry): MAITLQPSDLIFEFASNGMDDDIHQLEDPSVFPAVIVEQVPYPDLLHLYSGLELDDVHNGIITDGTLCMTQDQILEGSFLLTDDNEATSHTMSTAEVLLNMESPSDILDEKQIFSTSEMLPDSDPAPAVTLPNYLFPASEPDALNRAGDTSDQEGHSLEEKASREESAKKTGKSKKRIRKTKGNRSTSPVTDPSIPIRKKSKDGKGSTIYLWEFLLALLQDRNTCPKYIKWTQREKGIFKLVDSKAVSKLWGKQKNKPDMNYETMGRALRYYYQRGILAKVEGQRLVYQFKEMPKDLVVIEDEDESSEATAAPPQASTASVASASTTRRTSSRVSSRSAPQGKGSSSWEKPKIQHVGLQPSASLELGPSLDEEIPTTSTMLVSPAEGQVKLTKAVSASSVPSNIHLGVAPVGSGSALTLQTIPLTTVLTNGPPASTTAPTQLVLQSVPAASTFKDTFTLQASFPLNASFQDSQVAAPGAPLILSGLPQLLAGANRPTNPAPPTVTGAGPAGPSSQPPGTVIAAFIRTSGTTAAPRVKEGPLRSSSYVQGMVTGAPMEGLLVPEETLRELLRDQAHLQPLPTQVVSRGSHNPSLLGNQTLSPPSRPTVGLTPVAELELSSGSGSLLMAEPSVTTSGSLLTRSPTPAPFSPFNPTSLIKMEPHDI
ETV5, sequence (P41161 whole entry): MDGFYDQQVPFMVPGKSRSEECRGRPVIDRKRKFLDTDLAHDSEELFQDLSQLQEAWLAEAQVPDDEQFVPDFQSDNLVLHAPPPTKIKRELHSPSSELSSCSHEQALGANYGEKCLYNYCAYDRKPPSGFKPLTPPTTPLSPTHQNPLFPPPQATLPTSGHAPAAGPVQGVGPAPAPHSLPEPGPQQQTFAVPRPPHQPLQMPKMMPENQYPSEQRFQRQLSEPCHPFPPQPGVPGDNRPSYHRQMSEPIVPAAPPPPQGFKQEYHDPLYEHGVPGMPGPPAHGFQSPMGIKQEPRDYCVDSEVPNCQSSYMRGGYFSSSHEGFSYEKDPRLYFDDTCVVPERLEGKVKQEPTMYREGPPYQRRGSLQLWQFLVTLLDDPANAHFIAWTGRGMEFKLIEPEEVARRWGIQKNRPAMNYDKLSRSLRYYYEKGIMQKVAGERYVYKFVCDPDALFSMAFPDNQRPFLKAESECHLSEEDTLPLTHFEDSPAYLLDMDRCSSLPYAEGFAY

Consider GTCTAT, for which the binding signal in assay [1] is 1.04 fold enrichment (6-mer frequency, TF over GST control); in [2], 1.08 fold enrichment (6-mer frequency, TF over GST control); in assay [3] it was 1.1 fold enrichment (6-mer frequency, TF over GST control); in [4], 1.01 fold enrichment (6-mer frequency, TF over GST control); in [5] it was 1.04 fold enrichment (6-mer frequency, TF over GST control); in [6] it was 1.07 fold enrichment (6-mer frequency, TF over GST control). Also, the binding signal in assay [7] was 1.18 fold enrichment (6-mer frequency, TF over GST control); in assay [8], 1.11 fold enrichment (6-mer frequency, TF over GST control); in assay [9], 1 fold enrichment (6-mer frequency, TF over GST control); in assay [10], 1.12 fold enrichment (6-mer frequency, TF over GST control); in assay [11], 1.04 fold enrichment (6-mer frequency, TF over GST control); in assay [12] it was 1.14 fold enrichment (6-mer frequency, TF over GST control). For the same sequence, the binding signal in assay [13] is 1.05 fold enrichment (6-mer frequency, TF over GST control); in assay [14], 1.01 fold enrichment (6-mer frequency, TF over GST control); in assay [15], 1.08 fold enrichment (6-mer frequency, TF over GST control); in assay [16] it was 1.07 fold enrichment (6-mer frequency, TF over GST control); in [17], 1.03 fold enrichment (6-mer frequency, TF over GST control).
